Measurements from PubChem BioAssay (EPA / NIEHS).
“And” between values parts separate entries of the source, which are not always exact repeats. Equal entries are not always repeated. Records with an inconclusive call do not appear. The source made the active and inactive calls. Rule for the calls, unless noted: active = hit-call score of the fitted dose curve at least 0.9, where 1 is the maximum; inconclusive = response in the unintended direction; inactive = score below 0.9.

Key:
[1] = Tanguay_ZF_120hpf_PE_legacy: (Legacy) Oregon State University Tanguay Lab 120 Hour Post-fertilization zebrafish Assay for Pericardial Edema (AID 2283640)
Method in brief: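 Zebrafish larvae are exposed from early development to 120 hpf at 28C, with 0.64% DMSO final. Each surviving larva receives a yes/no pericardial edema call by brightfield imaging, analysed relative to the DMSO baseline.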

[2] = Tanguay_ZF_120hpf_BRAI_legacy: (Legacy) Oregon State University Tanguay Lab 120 Hour Post-fertilization zebrafish Assay for Brain Malformation (AID 2283641)
Method in brief: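 Static exposure of staged wild-type embryos until 120 hpf, kept at 28C with light excluded and final DMSO of 0.64% (vol/vol). Presence or absence of brain malformation was noted under brightfield; mortality precluded scoring.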

[3] = Tanguay_ZF_120hpf_SOMI_legacy: (Legacy) Oregon State University Tanguay Lab 120 Hour Post-fertilization zebrafish Assay for Somite Malformation (AID 2283647)
Method in brief: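 Somitogenesis defects are recorded as binary calls in whole larvae at 120 hpf after continuous static chemical exposure starting at 6 hpf in dechorionated 5D embryos. DMSO serves as negative control and baseline.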

[4] = Tanguay_ZF_120hpf_CFIN_legacy: (Legacy) Oregon State University Tanguay Lab 120 Hour Post-fertilization zebrafish Assay for Caudal Fin Malformation (AID 2283649)
Method in brief: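 Single dechorionated 5D wild-type embryos are dosed at 6 hpf (final DMSO 0.64%) and held statically at 28C. Caudal fin malformation is recorded as present or absent at 120 hpf under brightfield, excluding dead embryos.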

[5] = Tanguay_ZF_120hpf_PIG_legacy: (Legacy) Oregon State University Tanguay Lab 120 Hour Post-fertilization zebrafish Assay for Pigmentation Malformation (AID 2283650)
Method in brief: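 Brightfield scoring of pigmentation malformation at 120 hpf, recorded as binary present/absent per larva. Exposure: dechorionated 5D wild-type embryos, one per well, static from 6 hpf at 28C, final DMSO 0.64% (vol/vol). Dead embryos not scored.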

[6] = Tanguay_ZF_120hpf_TR_legacy: (Legacy) Oregon State University Tanguay Lab 120 Hour Post-fertilization zebrafish Assay for Touch Response (AID 2283667)
Method in brief: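 Binary touch-response call at 120 hpf, analysed as gain of signal versus DMSO baseline. Wild-type 5D larvae, static exposure at 28C, 0.64% DMSO final; 5uM trimethyltin chloride as positive control.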

[7] = Tanguay_ZF_120hpf_PFIN_legacy: (Legacy) Oregon State University Tanguay Lab 120 Hour Post-fertilization zebrafish Assay for Pectoral Fin Malformation (AID 2283648);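 note: each larva judged yes or no for fin defect by brightfield with dead larvae skipped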
Method in brief: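 Binary pectoral fin malformation call at 120 hpf by brightfield microscopy; 5D wild-type zebrafish, chorion removed at 4 hpf, one embryo per well from 6 hpf, static exposure at 28C; DMSO (0.64% final) as baseline.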

[8] = CCTE_Padilla_ZF_144hpf_TERATOSCORE: (Legacy) CCTE's 144 Hour Post-fertilization zebrafish Assay Teratoscore, Padilla Lab (AID 2283679; active = hit-call score of the fitted dose curve at least 0.9, where 1 is the maximum; inactive = score below 0.9;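 for AC50: zebrafish embryos with chorions exposed by immersion from 6-8 hpf to 5 dpf with daily renewal; teratogenicity score from eye scoring of death hatching and malformations at 144 hpf; higher score means more developmental defects relative to DMSO baseline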)
Method in brief: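 Larvae scored by eye at 144 hpf for death, hatching and malformations after a day in clean Hanks'. Before that, daily-renewed exposure at 80 uM (0.4% DMSO, 26C) from roughly 6-8 hpf through 5 dpf, 4 embryos per chemical.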

[9] = read-out: kallikrein-3 (KLK3), KLK3 (gene 354); assay: LTEA_HepaRG_KLK3: Life Technologies and Expression Analysis (LTEA) Assay for kallikrein-3 (KLK3) using HepaRG (AID 2283652; active = hit-call score of the fitted dose curve at least 0.9, where 1 is the maximum; inactive = score below 0.9); conditions: mRNA level, 48 h; actives raise or lower the signal
Method in brief: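 KLK3 transcript levels were measured by TaqMan qRT-PCR with normalisation to three housekeeping genes. HepaRG cultures received chemicals for 48 h at up to 100 uM (half-log, 8 points, 0.5% DMSO vehicle), fitted in both directions against DMSO.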

[10] = Tanguay_ZF_120hpf_SWIM_legacy: (Legacy) Oregon State University Tanguay Lab 120 Hour Post-fertilization zebrafish Assay for Swim Bladder Malformation (AID 2283654);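 note: swim bladder malformation in each larva scored yes or no under brightfield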
Method in brief: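 Tropical 5D embryos dechorionated at 4 hpf; 1 embryo/well from 6 hpf; static, sealed, dark exposure at 28C until 120 hpf; final DMSO 0.64%; 5uM trimethyltin chloride positive control; swim bladder defect recorded yes/no; dead embryos not scored.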

[11] = Tanguay_ZF_120hpf_TRUN_legacy: (Legacy) Oregon State University Tanguay Lab 120 Hour Post-fertilization zebrafish Assay for Truncated Body (AID 2283655)
Method in brief: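 Single dechorionated zebrafish embryos received test chemical from 6 hpf in 0.64% DMSO, kept at 28C. At 120 hpf, brightfield inspection noted any truncated body.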

[12] = Tanguay_ZF_120hpf_NC_legacy: (Legacy) Oregon State University Tanguay Lab 120 Hour Post-fertilization zebrafish Assay for Notochord and Tail Malformation (AID 2283656)
Method in brief: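 Binary scoring of notochord distortion by brightfield microscopy; embryos dying were not scored. Wild-type Tropical 5D embryos, chorion removed, exposed singly and statically from 6 to 120 hpf, 28C, sealed, 0.64% DMSO.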

[13] = STM_H9_OrnithineISnorm_perc: Stemina devTOX quickPredict H9 human embryonic stem cell (hESC)-based Assay for Ornithine (ORN) Metabolite Biomarker, Normalized (AID 2283712; active = hit-call score of the fitted dose curve at least 0.9, where 1 is the maximum; inactive = score below 0.9;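 note: ornithine released into spent medium during last day measured by mass spectrometry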)
Method in brief: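 Ornithine in spent medium from the last 24 h of a 72 h exposure, deproteinised and quantified by UPLC-HRMS against an isotope-labelled internal standard, expressed relative to 0.1% DMSO. Pluripotent H9 cells; compound refreshed every 24 h.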

[14] = Tanguay_ZF_120hpf_CIRC_legacy: (Legacy) Oregon State University Tanguay Lab 120 Hour Post-fertilization zebrafish Assay for Circulatory Malformation (AID 2283651)
Method in brief: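 Binary circulatory malformation call at 120 hpf by brightfield imaging of zebrafish larvae; chorion removed at 4 hpf, static exposure from 6 hpf in sealed dark plates at 28C, final DMSO 0.64%; non-mortality endpoints skipped if embryo died.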

[15] = tested on: Thyroperoxidase (TPO), gene 54314; assay: CCTE_Simmons_AUR_rTPO: CCTE's Amplex UltraRed Assay for Thyroperoxidase (TPO) Inhibition, Simmons Lab (AID 2283662);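 note: potency for loss of signal meaning inhibition of peroxidase activity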
Method in brief: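 Cell-free peroxidase activity assay using rat thyroid gland microsomes with excess H2O2 (300 uM) and 25 uM Amplex UltraRed. Compounds tested from 5 nM to 87.5 uM; fluorescence measured after 30 min at 37C, analysed relative to DMSO baseline.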

[16] = CCTE_Simmons_CellTiterGLO_HEK293T: Viability Assessment in CCTE's Assays for Thyroperoxidase (TPO) Inhibition, Simmons Lab (AID 2283665);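 for AC50: cells exposed to compound for 24 h before readout; actives reduce ATP signal below DMSO vehicle meaning cytotoxicity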
Method in brief: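 Luciferase-coupled ATP content after 24 h exposure gives viability; 8-point series from 5 nM to 87.5 uM final in 0.5% DMSO. Human HEK293T cells, 1% FBS medium, three biological replicates, dichlone positive control.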

Measured: AC50

OCC(CO)n1cnc(-c2ccc(F)cc2)c1-c1ccnc(Oc2ccccc2)n1
inactive: [1] | [2] | [3] | [4] | [5] | [6]

CN(C)CCCN(C)CCCN(C)C
inactive: [1] | [2] | [3] | [7] | [4] | [5] | [6]

CC(C)(O)c1ccc(CNC(=O)c2cccnc2Oc2ccc(F)cc2)cc1
inactive: [1] | [2] | [3] | [7] | [4] | [5] | [6] | [8]

CC(=O)O
inactive: [3]

CCCCC(CC)CO (stereo not drawn)
inactive: [9]

CCC(C)N(C)C(=O)c1cc2ccccc2c(-c2ccccc2Cl)n1 (stereo not drawn)
inactive: [9]

CCCCC(CC)COP(=O)(OCC(CC)CCCC)OCC(CC)CCCC (stereo not drawn)
inactive: [1] | [7] | [4] | [5] | [10] | [11] | [12] | [6] | [13]

Cc1cn([C@H]2C=C[C@@H](CO)O2)c(=O)[nH]c1=O
inactive: [1] | [2] | [7] | [14] | [10] | [12] | [6] | [13]

CC(N)=O
inactive: [1] | [2] | [7] | [5] | [10] | [6] | [8]

CSc1ccc(Oc2ccc(S(N)(=O)=O)cc2CN(C)C)cc1C
inactive: [1] | [2] | [7] | [4]
active: [6] 50.9 µM

CC(=O)O[C@]1(C(C)=O)CC[C@H]2[C@@H]3C=C(Cl)C4=CC(=O)[C@@H]5C[C@@H]5[C@]4(C)[C@H]3CC[C@@]21C
inactive: [1] | [2] | [4] | [5] | [6]
active: [8] 15.2 µM

CC(COCC(C)OC(=O)c1ccccc1)OC(=O)c1ccccc1 (stereo not drawn)
inactive: [2] | [4] | [5] | [14] | [10] | [6] | [13]
active: [8] 7.06 µM and 4.45 µM

Oc1ccc(O)cc1
active: [15] 0.767 µM | [16] 35.4 µM | [8] 15.6 µM
inactive: [1] | [2] | [7] | [5] | [6]

O=C1c2c(O)cccc2Cc2cccc(O)c21
active: [15] 11.9 µM
inactive: [1] | [2] | [4] | [5] | [14] | [10] | [11] | [16]

Cn1cnc2c1c(=O)[nH]c(=O)n2C
inactive: [2] | [7] | [5] | [14] | [10] | [12] | [6]

CC(C)NCC(O)c1ccc(O)c(O)c1 (stereo not drawn)
active: [15] 0.616 µM
not listed: [3] | [7] | [8] | [9] | [13] | [14]
inactive: all other assays above

CC(C)OC(=O)C(C)(C)Oc1ccc(C(=O)c2ccc(Cl)cc2)cc1
active: [8] 1.78 µM
inactive: [1] | [4] | [5] | [6] | [13]

CN(C)C(=O)NC1(c2ccccc2)CCN(CC[C@@]2(c3ccc(F)c(F)c3)CN(C(=O)c3ccccc3)CCO2)CC1
inactive: [1] | [7] | [4] | [5] | [14] | [10] | [12] | [6]

CC(=O)S[C@H](C(=O)N[C@H]1Cc2ccccc2[C@H]2CCC[C@@H](C(=O)O)N2C1=O)C(C)C
inactive: [1] | [7] | [11] | [6] | [13]

CC1=C(C)S(=O)(=O)CCS1(=O)=O
inactive: [1] | [2] | [7] | [5] | [10] | [6]

CCc1cc(C2=C(C(=O)O)N(c3ccccc3C(F)(F)F)S(=O)(=O)c3ccccc32)cc2c1OCO2
inactive: [1] | [2] | [7] | [4] | [10] | [6] | [8] | [13]

O=C1OC(c2ccc(O)cc2)(c2ccc(O)cc2)c2ccccc21
active: [15] 2.99 µM | [16] 43.8 µM
not listed: [2] | [8] | [9] | [10] | [14]
inactive: all other assays above

Nc1nc(=S)c2[nH]cnc2[nH]1
inactive: [1] | [7] | [4] | [5] | [10] | [11] | [6]
active: [15] 0.414 µM | [16] 1.29 µM | [13] 3.06 µM

O=C1O[C@H]([C@H](O)CO)C(O)=C1O
active: [15] 43.8 µM
not listed: [1] | [3] | [9] | [10] | [13] | [14]
inactive: all other assays above

Oc1ccccc1O
active: [15] 0.84 µM | [16] 34.4 µM | [8] 60.1 µM
inactive: [1] | [7] | [4] | [5] | [12] | [6]

CCN(CC)CCOc1ccc(C(=C(Cl)c2ccccc2)c2ccccc2)cc1
inactive: [1] | [2] | [4] | [10] | [12]
active: [8] 1.56 µM | [13] 6.22 µM

NC1CCCCC1
inactive: [1] | [2] | [4] | [5] | [6]

CC(=O)[C@@]1(O)CC[C@H]2[C@@H]3CCC4=CC(=O)CC[C@]4(C)[C@H]3CC[C@@]21C
active: [8] 36.1 µM | [13] 62 µM
inactive: [1] | [2] | [7] | [4] | [6]

CS(=O)(=O)c1ccc([C@@H](C[C@H]2CCC(=O)C2)C(=O)Nc2cnccn2)cc1Cl
not listed: [2] | [9] | [10] | [13] | [15] | [16]
inactive: all other assays above

CC(=O)CC(c1ccccc1)c1c(O)c2ccccc2oc1=O (stereo not drawn)
inactive: [3] | [7] | [4] | [5] | [6] | [13]
active: [8] 39.6 µM

O=NO
inactive: [1] | [4] | [5] | [14] | [12] | [6] | [13]

CC(C)COC(=O)CCCCC(=O)OCC(C)C
inactive: [2] | [3] | [4] | [5] | [11]
active: [8] 32.4 µM

COc1ccc(C(=O)Nc2nc3ccccc3c(NCc3ccccc3)c2C#N)cc1
inactive: [2] | [5] | [14] | [10] | [6]

CCCCC(CC)COC(=O)CCCCCCCC(=O)OCC(CC)CCCC (stereo not drawn)
inactive: [3] | [7] | [4] | [5] | [14] | [11] | [6]

N[C@@H](Cc1c[nH]c2ccccc12)C(=O)O
inactive: [7] | [4] | [5] | [11] | [12] | [6] | [8] | [13]

CC(C)c1cccc(C(C)C)c1
inactive: [1] | [2] | [4] | [5] | [6]
